The whole screen tested about 330,000 compounds, of which about 7,700 (2.3%) were called active. A call without a number means that no potency is given here. Not shown: some 26% with an inconclusive outcome. Calls come from the whole dose curve; as a rule, active = well fitted inhibition curve with a large enough effect; inconclusive = small, poorly fitted or top-dose-only effect, or effect the other way; inactive = flat fitted curve, though single readings scatter. The sample as a whole holds a higher share of actives than the screen did.
Experiment: qHTS screen for small molecules that inhibit ELG1-dependent DNA repair in human embryonic kidney (HEK293T) cells expressing luciferase-tagged ELG1; note: nearly all actives have a fitted effect of over 55% in size
Settings: HEK293T ELG1-luciferase reporter, luminescence, 16 h, DNA damage induced by 5-fluorouridine; series mostly up to 46.1 µM
Procedure, shortened: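 Reporter activity after DNA damage by 5-fluorouridine is monitored. Compound-treated cells incubate 16 hr at 37 °C, then ONE-Glo is added for 30 min before luminescence reading.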
Potency is the fitted concentration of half-maximal effect.

SMILES | Potency
Cc1cccc(NC(=O)c2nnn(-c3cccc(C(F)(F)F)c3)c2N)c1 | inactive
CC1(C)Cc2c(sc(NC(=O)C(=O)NCC3CCCO3)c2C(=O)O)CO1 (stereo not drawn) | inactive
O=C(CN1C(=O)c2cccc3cccc(c23)C1=O)N1CCCCC1 | inactive
COc1cc(OC)c(N2CC(C(=O)Nc3cc(Cl)ccc3N3CCOCC3)CC2=O)cc1Cl (stereo not drawn) | inactive
CC[C@]1(c2ccccc2OC)C(=O)N(C(=O)OC)N1C(=O)OC | inactive
O=C(CNC(=O)c1ccccc1Br)NCCSc1ccc(Br)cc1 | inactive
COc1ccc(CC(=O)Nc2cc(S(=O)(=O)N3CCCCC3)ccc2N2CCN(C)CC2)cc1 | inactive
COC(=O)c1ccc(CNC(=O)c2ccc(S(=O)(=O)N3CCCCCC3)cc2)cc1 | inactive
COc1ccc(C(=O)CC(=O)C(=O)Nc2cc([N+](=O)[O-])ccc2OC)cc1 | inactive
COc1ccc(C)cc1N(C(=O)Cn1nnc(-c2ccc(C)o2)n1)C(C(=O)NC1CCCC1)c1ccncc1 (stereo not drawn) | inactive
CCN1CCN(Cc2nc3c(c(=O)n(C)c(=O)n3C)n2CC(=O)c2ccccc2)CC1 | inactive
COC(=O)C(C)Oc1ccc2c(c1)O/C(=C\c1cccc(Br)c1)C2=O (stereo not drawn) | inactive
O=C(Nc1ccc(Br)cn1)C1CCN(S(=O)(=O)c2cccs2)CC1 | 5.8 µM (active)
Oc1ccc2ccccc2c1C=Nc1ccccc1 | inactive
O=C(OCc1cc(=O)n2ccsc2n1)C1(c2ccc(Cl)cc2)CC1 | inactive
CC(C)CC(O)C1CCN(C(=O)CCc2nnc(-c3ccc4c(c3)OCO4)o2)CC1 (stereo not drawn) | inactive
O=C(N[C@H]1C/C=C\C(c2cccc(F)c2)N(Cc2ccccc2)C(=O)C1)OCC1c2ccccc2-c2ccccc21 (stereo partly drawn) | inactive
Clc1cccc(-c2nc3nc4ccccc4nc3n2Cc2ccco2)c1 | inactive
O=C(Cn1ncc2c3ccccc3n(Cc3ccccc3)c2c1=O)NCCCN1CCOCC1 | inactive
Cc1nn(-c2ccccc2)c(C)c1NC(=O)COc1ccc(Cl)cc1Cl | 20.6 µM (active)
CCCN(CCC)c1nc2c(C)cccn2c(=O)c1/C=C1/SC(=S)N(Cc2ccco2)C1=O | inactive
Cc1nc2ccccc2c2oc(C(=O)NCC3CCCO3)cc12 (stereo not drawn) | 20.6 µM (active)
Cc1cccc2cc(CN(C(=O)c3cccs3)c3ccccc3)c(=O)[nH]c12 | inactive
COc1ccc(CCNC(=S)N2CCN(S(=O)(=O)c3ccc(F)cc3)CC2)cc1 | inactive

SMILES | Potency
COc1ccc(OC)c(NC(=O)c2sc3nc(C)cc(C)c3c2N)c1 | inactive
CCN(CC)P(=O)(Nc1ccc(SC(F)F)cc1)c1ccc(N(C)C)cc1NC(=O)c1ccco1 (stereo not drawn) | 7.3 µM (active)
CCN(CC)S(=O)(=O)c1ccc(N2CCOCC2)c(NC(=O)c2ccc(=O)n(C)n2)c1 | inactive
CC(C)(C)OC(=O)C1=C(CO)CS[C@@H]2[C@H](NC(=O)Cc3ccccc3)C(=O)N12 | inactive
CCCn1c(SCC(=O)N2CCc3ccccc32)nnc1-c1ccncc1 | inactive
O=C(CSc1nc2ccccc2c(=O)n1-c1ccc(F)cc1)NC1CC1 | inactive
Cc1ccccc1C(=O)N1CCC(C(=O)Nc2ccc(S(=O)(=O)N(C)C(C)C)cc2)CC1 | 16.4 µM (active)
Cc1cc(Br)ccc1NC(=O)c1sc2ncn(CC(=O)N3CCN(c4ccccn4)CC3)c(=O)c2c1C | inactive
Cc1cc(F)ccc1NC(=S)NCCc1ccccc1 | inactive
CCOc1ccc(S(=O)(=O)Nc2ccc(S(=O)(=O)Nc3cc(OC)ccc3OC)cc2)cc1 | inactive
COc1cccc(NC(=O)CN2CCN(CC(=O)Nc3ccccc3Cl)CC2)c1 | inactive
COc1ccccc1NC(=O)COC(=O)CNC(=O)C1CCCCC1 | inactive
CCOc1ccc(N=Cc2c(O)n(-c3cccc(C)n3)c(=O)c3ccccc23)cc1 | inactive
Cn1nnnc1SCC(=O)Nc1cccc(S(=O)(=O)N2CCCCC2)c1 | inactive
COC(=O)C(C)Sc1ccc2nnc(-c3cccc(F)c3)n2n1 (stereo not drawn) | inactive
Cc1c(NC(=O)CN(C)CC(=O)Nc2ccc(F)c(F)c2F)c(=O)n(-c2ccccc2)n1C | inactive
COc1ccc(NC(=O)Cn2ncn3c(cc4ccccc43)c2=O)c(OC)c1OC | inactive
COc1ccc(OCC(=O)Nc2ccc(NC(=O)c3ccco3)c(C)c2)cc1 | inactive
CCn1cc(C(=O)NCC2COc3ccccc3O2)c2cc(OC)c(OC)cc2c1=O (stereo not drawn) | 14.6 µM (active)
CCCNC(=O)c1c(N)n(-c2ccc(S(N)(=O)=O)cc2)c2nc3ccccc3nc12 | inactive
CCCCN1C(=O)C(C)=C(C)C1OCCc1ccc(OC)c(OC)c1 (stereo not drawn) | inactive
O=C1/C(=C\c2cccnc2)CN(Cc2ccccc2)C/C1=C\c1cccnc1 | 3.66 µM (active)
COc1ccc(CN(C)C(=O)c2cc(-c3ccc(C)cc3C)nc3ccccc23)c(OC)c1OC | 8.2 µM (active)
CCOc1ccc(NC(=O)CN(C)C(=O)c2cccc(S(=O)(=O)N3CCCC3)c2)cc1OCC | inactive

— PubChem BioAssay AID504467 (National Center for Advancing Translational Sciences (NCATS), 2011)
